PubChem BioAssay (NCATS)
Inconclusive results are not listed. Where a call stands in place of a potency, no number is given. Activity calls are given as the source filed them. Calls follow the shape of the dose curve; as a rule, active = well fitted curve in the direction sought with a large enough effect; inconclusive = small, poorly fitted or top-dose-only effect, or another doubt; inactive = no such curve, though single readings can be large; an effect the other way counts as inactive or inconclusive. Where a SMILES comes first, the peptide text is derived from it. [ ]: non-standard residue; d: D form. pGlu = O=C1CC[C@@H](C(=O)O)N1

test system: not listed separately; test: qHTS to identify inhibitors of the type 1 interferon - major histocompatibility complex class I in skeletal muscle: primary screen against the NCATS Pharmaceutical Collection (AID 1347407); conditions: human skeletal muscle cells, IFN-b-induced MHC-I HiBiT luminescence, 24 h; series mostly up to 45.9 µM;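 also: luminescence of HiBiT knocked into endogenous HLA-B as interferon-induced MHC class I level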
Method in brief: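 Immortalized human myoblasts (C25cl48) with HiBiT knocked into endogenous HLA-B*08:01 were stimulated with 4 ng/ml IFN-beta and treated with compounds (8-point, 1:5, top 46 uM final) for 24 h at 37 C; HiBiT lytic luminescence read.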
Potency is read from the fitted curve at half-maximal effect.

SMILES	Potency
CN(C)CCN1CCN(c2cccc(Cl)c2)C1=O	inactive
COc1ccc(-n2nc(CCC(=O)N(C)O)cc2-c2ccc(Cl)cc2)cc1	inactive
O=C1CC2(CCCC2)CC(=O)N1	inactive
CCOC(=O)N1CCC(n2c(=O)[nH]c3cc(Cl)ccc32)CC1	inactive
CC1CCCCN1CCCOC(=O)c1ccc(OC2CCCCC2)cc1 (stereo not drawn)	inactive
COc1cc(/C=C/C(N)=O)cc(OC)c1OC	inactive
CC1(C)S[C@@H]2[C@H](NC(=O)C(c3ccccc3)S(=O)(=O)O)C(=O)N2[C@H]1C(=O)O (stereo partly drawn)	inactive
CCCCCOc1ccc(C2SC(=O)NC2=O)cc1OCC (stereo not drawn)	inactive
CCCCOCCOC(=O)c1cccnc1	inactive
O=C(O)CCCC[C@@H]1SC[C@@H]2NC(=O)N[C@@H]21	inactive
CC(=O)OCC[N+](C)(C)C	inactive
Nc1ccc([N+](=O)[O-])c(C(F)(F)F)c1	inactive
COC(=O)CCCCC(CCSS/C(CCO)=C(\C)N(C=O)Cc1cnc(C)nc1N)SC(C)=O (stereo not drawn)	inactive
Cc1ccc2ccc(Cl)cc2n1	inactive
O=[N+]([O-])c1ccc(O)c2ncccc12	inactive
C[C@@]12CCC[C@H]1[C@@H]1CC[C@H]3C[C@@H](O)CC[C@]3(C)[C@H]1CC2	inactive
CC(=O)O[C@H]1CC[C@@]2(C)C(=CC[C@@H]3[C@@H]2CC[C@]2(C)C(C(C)=O)=CC[C@@H]32)C1	inactive
CN1CCC(Nc2ncc3ncnc(Nc4ccc(F)c(Cl)c4)c3n2)CC1	18.7 µM (active)
CCc1cc(S(=O)(=O)O)c2cc(C(C)C)cccc1-2	inactive

SMILES	Potency
CC(=O)CC/C=C(\C)CC/C=C(\C)CC/C=C(\C)CCC=C(C)C	inactive
O=C(O)CCC(=O)OC[C@@H](NC(=O)C(Cl)Cl)[C@H](O)c1ccc([N+](=O)[O-])cc1	inactive
CN=C(N)NC(=O)Nc1c(C)cccc1C	inactive
O=C1CC(c2ccc(Cl)cc2)CC(=O)N1	inactive
CN1CCCN(C(c2ccccc2)c2ccc(Cl)cc2)CC1 (stereo not drawn)	inactive
Nc1c2ccccc2nc2ccccc12	inactive
O=C(CS(=O)Cc1ccco1)NC/C=C\COc1cc(CN2CCCCC2)ccn1 (stereo not drawn)	inactive
O=C(CCCl)NCc1ccccc1	inactive
Cc1cccc(N(C)C(=S)Oc2ccc3c(c2)C2CCC3C2)c1 (stereo not drawn)	inactive
O=C(CCCl)NCCc1ccccc1	inactive
Cc1onc(-c2c(Cl)cccc2Cl)c1C(=O)Cl	inactive
COC(=O)c1cc(Cl)c(NC(C)=O)cc1OC	inactive
CCCOc1ccc2c(c1)CC[C@@H]1[C@@H]2CC[C@]2(C)C(OC)CC[C@@H]12 (stereo partly drawn)	inactive
O=C(O)c1ccc(OCCN2CCCCC2)cc1	inactive
CCNC(=O)[C@@H]1CCCN1C(=O)[C@H](CCCN=C(N)N)NC(=O)[C@H](CC(C)C)NC(=O)CNC(=O)[C@H](Cc1ccc(O)cc1)NC(=O)[C@H](CO)NC(=O)[C@H](Cc1c[nH]c2ccccc12)NC(=O)[C@H](Cc1cnc[nH]1)NC(=O)[C@@H]1CCC(=O)N1 ([pGlu]HWSYGLRP-NHEt)	inactive
[O-][n+]1cccc(/C(Cl)=N/OC[C@@H](O)CN2CCCCC2)c1	inactive
c1ccc2c(c1)CCc1ccccc1N2	inactive
CN1CCC(=C2c3ccccc3CCc3cccnc32)CC1	inactive

target: Protein phosphatase 1D (Homo sapiens) (UniProt O15297); test: RapidFire Mass Spectrometry qHTS Assay for Modulators of WT P53-Induced Phosphatase 1 (WIP1) (AID 1347424); conditions: WIP1 dephosphorylation of phosphopeptide, RapidFire MS; series mostly up to 63 µM;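 also: amount of dephosphorylated VEPPL-S-QETFS peptide product formed by WIP1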
Sequence (O15297 whole entry, looked up): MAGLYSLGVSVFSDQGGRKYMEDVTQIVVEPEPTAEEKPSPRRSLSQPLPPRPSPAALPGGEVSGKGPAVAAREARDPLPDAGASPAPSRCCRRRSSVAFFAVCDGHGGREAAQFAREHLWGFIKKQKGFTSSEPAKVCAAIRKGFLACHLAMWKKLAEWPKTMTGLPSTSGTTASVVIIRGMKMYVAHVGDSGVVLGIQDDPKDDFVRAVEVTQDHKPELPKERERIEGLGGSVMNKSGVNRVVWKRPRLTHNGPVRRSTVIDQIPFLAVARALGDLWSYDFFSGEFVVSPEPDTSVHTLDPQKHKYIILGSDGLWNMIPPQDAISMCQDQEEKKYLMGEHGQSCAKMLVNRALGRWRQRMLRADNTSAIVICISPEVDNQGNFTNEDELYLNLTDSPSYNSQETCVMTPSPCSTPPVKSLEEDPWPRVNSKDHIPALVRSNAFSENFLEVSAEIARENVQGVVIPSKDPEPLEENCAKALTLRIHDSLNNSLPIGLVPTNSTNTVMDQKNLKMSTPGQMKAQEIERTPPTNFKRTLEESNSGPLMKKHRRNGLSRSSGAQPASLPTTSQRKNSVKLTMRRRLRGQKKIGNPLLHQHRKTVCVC
Method in brief: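 10 nM WIP1 + cpd, 1 h RT; + 2 uM VEPPL-pS-QETFS, 5 min RT; stop 0.5% formic acid; labelled product standard 1 uM; RapidFire MS. Buffer 50 mM Tris pH 7.5, 30 mM MgCl2, 1 mM TCEP.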

SMILES	Potency
CN(C)CCN1CCN(c2cccc(Cl)c2)C1=O	inactive
COc1ccc(-n2nc(CCC(=O)N(C)O)cc2-c2ccc(Cl)cc2)cc1	inactive
CCOC(=O)N1CCC(n2c(=O)[nH]c3cc(Cl)ccc32)CC1	inactive
CC1CCCCN1CCCOC(=O)c1ccc(OC2CCCCC2)cc1 (stereo not drawn)	inactive
COc1cc(/C=C/C(N)=O)cc(OC)c1OC	inactive
CC1(C)S[C@@H]2[C@H](NC(=O)C(c3ccccc3)S(=O)(=O)O)C(=O)N2[C@H]1C(=O)O (stereo partly drawn)	inactive
CCCCCOc1ccc(C2SC(=O)NC2=O)cc1OCC (stereo not drawn)	2.51 µM (active)
CCCCOCCOC(=O)c1cccnc1	inactive
O=C(O)CCCC[C@@H]1SC[C@@H]2NC(=O)N[C@@H]21	inactive
CC(=O)OCC[N+](C)(C)C	inactive
Nc1ccc([N+](=O)[O-])c(C(F)(F)F)c1	inactive
COC(=O)CCCCC(CCSS/C(CCO)=C(\C)N(C=O)Cc1cnc(C)nc1N)SC(C)=O (stereo not drawn)	inactive
Cc1ccc2ccc(Cl)cc2n1	inactive
O=[N+]([O-])c1ccc(O)c2ncccc12	inactive
C[C@@]12CCC[C@H]1[C@@H]1CC[C@H]3C[C@@H](O)CC[C@]3(C)[C@H]1CC2	inactive
CC(=O)O[C@H]1CC[C@@]2(C)C(=CC[C@@H]3[C@@H]2CC[C@]2(C)C(C(C)=O)=CC[C@@H]32)C1	inactive
CN1CCC(Nc2ncc3ncnc(Nc4ccc(F)c(Cl)c4)c3n2)CC1	inactive
CCc1cc(S(=O)(=O)O)c2cc(C(C)C)cccc1-2	inactive

SMILES	Potency
CC(=O)CC/C=C(\C)CC/C=C(\C)CC/C=C(\C)CCC=C(C)C	inactive
O=C(O)CCC(=O)OC[C@@H](NC(=O)C(Cl)Cl)[C@H](O)c1ccc([N+](=O)[O-])cc1	inactive
CN=C(N)NC(=O)Nc1c(C)cccc1C	inactive
O=C1CC(c2ccc(Cl)cc2)CC(=O)N1	inactive
CN1CCCN(C(c2ccccc2)c2ccc(Cl)cc2)CC1 (stereo not drawn)	inactive
Nc1c2ccccc2nc2ccccc12	inactive
O=C(CS(=O)Cc1ccco1)NC/C=C\COc1cc(CN2CCCCC2)ccn1 (stereo not drawn)	inactive
O=C(CCCl)NCc1ccccc1	inactive
Cc1cccc(N(C)C(=S)Oc2ccc3c(c2)C2CCC3C2)c1 (stereo not drawn)	inactive
O=C(CCCl)NCCc1ccccc1	inactive
Cc1onc(-c2c(Cl)cccc2Cl)c1C(=O)Cl	inactive
COC(=O)c1cc(Cl)c(NC(C)=O)cc1OC	inactive
CCCOc1ccc2c(c1)CC[C@@H]1[C@@H]2CC[C@]2(C)C(OC)CC[C@@H]12 (stereo partly drawn)	inactive
O=C(O)c1ccc(OCCN2CCCCC2)cc1	inactive
CCNC(=O)[C@@H]1CCCN1C(=O)[C@H](CCCN=C(N)N)NC(=O)[C@H](CC(C)C)NC(=O)CNC(=O)[C@H](Cc1ccc(O)cc1)NC(=O)[C@H](CO)NC(=O)[C@H](Cc1c[nH]c2ccccc12)NC(=O)[C@H](Cc1cnc[nH]1)NC(=O)[C@@H]1CCC(=O)N1 ([pGlu]HWSYGLRP-NHEt)	inactive
[O-][n+]1cccc(/C(Cl)=N/OC[C@@H](O)CN2CCCCC2)c1	inactive
c1ccc2c(c1)CCc1ccccc1N2	inactive
CN1CCC(=C2c3ccccc3CCc3cccnc32)CC1	inactive
